Compound activity deposited in PubChem BioAssay by National Center for Advancing Translational Sciences (NCATS).
Rab9 promoter act = qHTS Assay for Rab9 Promoter Activators; Huh7 Rab9 promoter-luciferase reporter, luminescence, 24 h; AID 485297, 2010; 320,000 tested, 2.8% active; Potency, µM (titrated, usually from 9.22 µM), without a hit: at the highest dose activation, negative = inhibition, most hits filed as activators; note: % of control where 0% means no effect; nearly all actives have a fitted effect of over 60% in size
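Promoter activation is measured as luciferase luminescence in Huh7 cells stably transfected with a Rab9 promoter–luciferase construct, following 24 h compound exposure at 37 °C and 10 min reagent incubation at ambient temperature.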
FLuc counter = qHTS profiling assay for firefly luciferase inhibitor/activator using purifed enzyme and Km concentrations of substrates (counterscreen for miR-21 project); Luciferin 4-monooxygenase (Photinus pyralis), P08659; purified FLuc, Km substrates, luminescence inhibition; Potency, µM (top dose mostly 57.5 µM), inactives show top-dose activity change, negative = inhibition, actives largely listed as inhibitors; 360,000 tested, 6.9% active;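 note: plate controls were vehicle for no effect and reference inhibitor for full effect; nearly all actives have a fitted effect of over 55% in size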
Target sequence (P08659 whole entry, looked up): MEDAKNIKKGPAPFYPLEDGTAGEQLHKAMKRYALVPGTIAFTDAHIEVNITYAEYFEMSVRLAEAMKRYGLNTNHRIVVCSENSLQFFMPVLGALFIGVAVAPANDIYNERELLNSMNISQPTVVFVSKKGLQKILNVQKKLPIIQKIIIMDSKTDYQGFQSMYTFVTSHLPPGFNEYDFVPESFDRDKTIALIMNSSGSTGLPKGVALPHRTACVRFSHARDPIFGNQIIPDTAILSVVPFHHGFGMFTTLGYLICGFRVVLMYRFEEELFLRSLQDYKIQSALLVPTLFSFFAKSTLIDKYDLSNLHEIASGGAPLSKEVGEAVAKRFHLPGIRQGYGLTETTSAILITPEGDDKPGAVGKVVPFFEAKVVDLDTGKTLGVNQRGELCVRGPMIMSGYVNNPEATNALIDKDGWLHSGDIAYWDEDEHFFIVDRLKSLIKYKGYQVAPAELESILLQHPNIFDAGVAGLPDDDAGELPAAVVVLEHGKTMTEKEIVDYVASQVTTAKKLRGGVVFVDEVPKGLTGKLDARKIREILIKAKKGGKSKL
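Purified P. pyralis luciferase (10nM final) with 10uM D-luciferin and 10uM ATP (Km levels) in 50mM Tris acetate pH 7.5, 10mM Mg acetate, 0.01% Tween-20, 0.05% BSA; qHTS 6-point titration, ~60 µM downward; luminescence read.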
NPC1 promoter act = qHTS Assay for NPC1 Promoter Activators. Huh7 NPC1 promoter luciferase reporter, 24 h. Potency, µM (titrated, usually from 9.22 µM), for inactives: at the top dose activation, usual class: activators. 320,000 tested, 2.4% active. AID 485313, 2010; note: % of control where 0% means no effect; nearly all actives have a fitted effect of over 60% in size
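In 1536-well qHTS, Huh7 cells harboring an NPC1 promoter–luciferase construct received compound for 24 h; activation was quantified by luminescence following luciferase reagent addition.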
ELG1 genotoxic = qHTS screen for small molecules that induce genotoxicity in human embryonic kidney (HEK293T) cells expressing luciferase-tagged ELG1; Potency, µM (top dose mostly 46 µM), for inactives: top-dose activity change, positive = activation, usual class: activators; 330,000 tested, 1.3% active; AID 504466, 2011; HEK293T ELG1-luciferase reporter, luminescence, 16 h; note: % of control where 0% means no effect; nearly all actives have a fitted effect of over 60% in size
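Quantitative HTS format in 1536-well plates. HEK293T ELG1-luciferase reporter cells receive test compound and are incubated 16 hr at 37 °C, 5% CO2; ONE-Glo added, 30 min room temperature, then luminescence read.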
ELG1 DNA repair = qHTS screen for small molecules that inhibit ELG1-dependent DNA repair in human embryonic kidney (HEK293T) cells expressing luciferase-tagged ELG1. Potency, µM (doses to about 46.1 µM), for inactives: at the top dose activity change, negative = inhibition, most hits filed as inhibitors. 330,000 tested, 2.3% active. HEK293T ELG1-luciferase reporter, luminescence, 16 h; DNA damage induced by 5-fluorouridine; note: % is set by controls: 0 for no effect and ±100 for the full control effect; nearly all actives have a fitted effect of over 55% in size
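Overnight (16 hr) co-exposure of 2,000 cells/well to 5-fluorouridine and compound at 37 °C preceded detection. Luciferase was quantified via ONE-Glo luminescence; loss of signal denotes inhibition.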
SMN2 splice up = qHTS Assay for Enhancers of SMN2 Splice Variant Expression; HEK293 SMN2-luciferase splicing reporter, luminescence, 30-36 h; Potency, µM (highest dose often 46.1 µM), for the others: at the top dose activity change, positive = activation, actives largely listed as activators; 210,000 tested, 2.8% active; note: % of control where 0% means no effect; nearly all actives have a fitted effect of over 55% in size
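qHTS luciferase splicing reporter: luminescence rises when SMN2 exon 7 is included in transfected HEK293 cells. Compound exposure lasted 30-36 h at 37C, with 4.5 mM final sodium butyrate as control, followed by a ONE-Glo read.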
* hit, by the source's call. A selection: hits, their analogues and other compounds. The true share with any hit is near 9.2%. Calls come from the whole dose curve; as a rule, active = well fitted curve in the direction sought with a large enough effect; inconclusive = small, poorly fitted or top-dose-only effect, or another doubt; inactive = no such curve, though single readings can be large; an effect the other way counts as inactive or inconclusive. Potency is the fitted concentration of half-maximal effect.

c1nc(NCc2ccc3c(c2)OCO3)c2cc(-c3ccoc3)ccc2n1 was read as Rab9 promoter act -1%, FLuc counter inconclusive, NPC1 promoter act 26%, ELG1 genotoxic -7% and ELG1 DNA repair 1.6µM*.
`Cc1ccc(NC(=S)N2CCC(c3ccccc3)C2)c(Cl)c1` (centres undefined) gave Rab9 promoter act 0.28µM*, FLuc counter 1.5µM*, NPC1 promoter act 0.5µM*, ELG1 genotoxic 2.3µM*, ELG1 DNA repair inconclusive and SMN2 splice up 11µM*.
Screening Cc1ccc(-c2nc(-c3cccnc3)no2)cc1 returned FLuc counter 1.5µM* and SMN2 splice up 10µM*.
For O=C(Cc1cccs1)Nc1ccc(N2CCOCC2)cc1 the results were Rab9 promoter act inconclusive, FLuc counter 17µM*, NPC1 promoter act inconclusive, ELG1 genotoxic inconclusive, ELG1 DNA repair inconclusive and SMN2 splice up inconclusive.
O=C(COC(=O)C1(c2cccc(F)c2)CCCC1)NCc1ccc2c(c1)OCO2 was read as Rab9 promoter act 1%, FLuc counter 3%, NPC1 promoter act -3%, ELG1 genotoxic -6%, ELG1 DNA repair -26% and SMN2 splice up 7%.
COc1ccc(OC)c(-c2csc(NC(=O)COC(=O)c3ccc(NC(=O)CC#N)cc3)n2)c1 was read as Rab9 promoter act -6%, FLuc counter -11%, NPC1 promoter act -1%, ELG1 genotoxic 1% and ELG1 DNA repair -17%.
O=C(COC(=O)c1cccc(NS(=O)(=O)c2ccc(F)c(F)c2)c1)NC(=O)NC1CCCC1 was read as Rab9 promoter act -7%, FLuc counter 1%, NPC1 promoter act 0%, ELG1 genotoxic -3%, ELG1 DNA repair inconclusive and SMN2 splice up -4%.
Screening Cc1cc(C(=O)COC(=O)c2n[nH]c(=O)c3ccccc23)c(C)n1C(C)C returned Rab9 promoter act inconclusive, FLuc counter 1.7µM*, NPC1 promoter act 27%, ELG1 genotoxic inconclusive and ELG1 DNA repair inconclusive.
Nc1c(C(=O)C2CC2)sc2nc3c(cc12)CCC3 was read as Rab9 promoter act inconclusive, FLuc counter 8.5µM*, NPC1 promoter act 2.5µM*, ELG1 genotoxic inconclusive and ELG1 DNA repair inconclusive.
CCOc1cccc2c1OC(c1cc(OC)c(OC)c(OC)c1)N1N=C(c3ccc(C)o3)CC21 (centres undefined) was read as Rab9 promoter act 25%, FLuc counter 3µM*, NPC1 promoter act 21%, ELG1 genotoxic inconclusive, ELG1 DNA repair inconclusive and SMN2 splice up inconclusive.
Clc1ccccc1-c1nc2nc3ccccc3nc2n1-c1ccc2c(c1)OCO2 was read as Rab9 promoter act -4%, FLuc counter -15%, NPC1 promoter act 0%, ELG1 genotoxic -5%, ELG1 DNA repair 15µM* and SMN2 splice up -5%.
Screening COc1ccccc1NS(=O)(=O)c1cccc(C(=O)N2CCN(C(=O)c3ccco3)CC2)c1 returned Rab9 promoter act -3%, FLuc counter 1%, NPC1 promoter act -3%, ELG1 genotoxic 0% and ELG1 DNA repair 16%.
`Cc1ccc(-c2ccc(SCC(=O)c3ccccc3)nn2)cc1` gave Rab9 promoter act inconclusive, FLuc counter 15µM*, NPC1 promoter act inconclusive, ELG1 genotoxic inconclusive, ELG1 DNA repair inconclusive and SMN2 splice up 6.3µM*.
Cn1c(CCN2CCCCC2)nc2cc(NC(=O)Nc3ccccc3)ccc21 was read as Rab9 promoter act -1%, FLuc counter -3%, NPC1 promoter act -2%, ELG1 genotoxic 13% and ELG1 DNA repair 18%.
`CC(C)(C)c1ccc(OCc2ccc(C(=O)N/N=C/c3ccc([N+](=O)[O-])cc3)o2)cc1` gave Rab9 promoter act inconclusive, FLuc counter inconclusive, NPC1 promoter act 1.6µM*, ELG1 genotoxic 2%, ELG1 DNA repair 27% and SMN2 splice up 20%.
